# “And” between values parts separate entries of the source, which are not always exact repeats. Identical values can stand only once. Results filed as inconclusive are left out. Some compounds were tested as several samples or in several runs, with calls that do not always agree. The source made the active and inactive calls. How the source made its calls, unless noted: active means hit-call score of the fitted dose curve at least 0.9, where 1 is the maximum; inconclusive means response in the unintended direction; inactive means score below 0.9.
# Columns and labels:
# [1] = ATG_TAL_CIS: Attagene CIS-FACTORIAL HepG2 Assay for human TAL Basal Promoter (AID 2282966; active means hit-call score of the fitted dose curve at least 0.9, where 1 is the maximum; inactive means score below 0.9;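 further: background control endpoint measuring basal TAL promoter reporter mRNA not a specific factor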); conditions: HepG2 Attagene cis-factorial TAL promoter reporter; actives raise or lower the signal
# Outline: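 Steps: transfect HepG2 with multiple reporter transcription units; dose 24 h; isolate RNA, reverse-transcribe, PCR-amplify, label with 6-FAM, digest with HpaI; resolve by capillary electrophoresis. Bidirectional fitting against DMSO baseline.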
# [2] = ATG_TGFb_CIS: Attagene CIS-FACTORIAL HepG2 Assay for human Transforming Growth Factor (TGF) (AID 2282967; active means hit-call score of the fitted dose curve at least 0.9, where 1 is the maximum; inactive means score below 0.9); conditions: HepG2 Attagene CIS TGFb reporter, mRNA transcription; actives raise or lower the signal
# Outline: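 Endogenous TGFB1-linked transcription factor activity read as reporter mRNA via RT-PCR and capillary electrophoresis, 24 h after dosing transiently transfected HepG2 cells. Gain or loss of signal fitted relative to DMSO.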
# [3] = ATG_VDRE_CIS: Attagene CIS-FACTORIAL HepG2 Assay for human Vitamin D Receptor Element (VDRE) (AID 2282968; active means hit-call score of the fitted dose curve at least 0.9, where 1 is the maximum; inactive means score below 0.9); conditions: HepG2 VDRE cis-reporter transcription, actives raise or lower the signal
# Outline: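 Reporter mRNA induction, quantified by capillary electrophoresis of fluorescently labelled RT-PCR products, was read 24 h after dosing HepG2 cells carrying transiently transfected cis-regulated reporter units; gain or loss relative to DMSO.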
# [4] = biological target: Nuclear receptor subfamily 1 group I member 3 (Homo sapiens) (UniProt Q14994); assay: ATG_CAR_TRANS: Attagene TRANS-FACTORIAL HepG2 Assay for human Constitutive Androstane Receptor (CAR) (AID 2282969); conditions: HepG2 Attagene TRANS-FACTORIAL CAR reporter;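 further: activators raise reporter mRNA above DMSO so AC50 marks induction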
# Sequence of Nuclear receptor subfamily 1 group I member 3 (Homo sapiens) (Q14994 whole entry, looked up, the tested form may be a part): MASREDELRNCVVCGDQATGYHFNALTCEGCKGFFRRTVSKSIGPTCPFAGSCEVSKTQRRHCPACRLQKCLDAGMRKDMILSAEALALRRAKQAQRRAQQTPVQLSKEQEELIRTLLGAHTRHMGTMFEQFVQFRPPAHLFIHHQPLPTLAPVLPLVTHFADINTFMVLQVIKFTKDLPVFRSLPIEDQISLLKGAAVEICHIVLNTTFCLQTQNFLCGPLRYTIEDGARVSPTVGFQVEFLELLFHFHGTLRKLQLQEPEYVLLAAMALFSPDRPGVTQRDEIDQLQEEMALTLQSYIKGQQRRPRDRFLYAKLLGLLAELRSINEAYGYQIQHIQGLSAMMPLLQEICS
# Outline: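 Readout is reporter mRNA induction, quantified by fluorescent primer extension and capillary electrophoresis after RT-PCR. Cells were HepG2 transiently carrying chimeric NR-Gal4 constructs with GAL4-UAS reporters, treated for 24 h; activity scored upward from DMSO.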
# [5] = biological target: Estrogen receptor (Homo sapiens) (UniProt P03372); assay: ATG_ERa_TRANS: Attagene TRANS-FACTORIAL HepG2 Assay for human Estrogen Receptor alpha (ERa) (AID 2282970); conditions: HepG2 Attagene TRANS ERa GAL4 reporter, mRNA
# Sequence of Estrogen receptor (Homo sapiens) (P03372 whole entry, looked up, the tested form may be a part): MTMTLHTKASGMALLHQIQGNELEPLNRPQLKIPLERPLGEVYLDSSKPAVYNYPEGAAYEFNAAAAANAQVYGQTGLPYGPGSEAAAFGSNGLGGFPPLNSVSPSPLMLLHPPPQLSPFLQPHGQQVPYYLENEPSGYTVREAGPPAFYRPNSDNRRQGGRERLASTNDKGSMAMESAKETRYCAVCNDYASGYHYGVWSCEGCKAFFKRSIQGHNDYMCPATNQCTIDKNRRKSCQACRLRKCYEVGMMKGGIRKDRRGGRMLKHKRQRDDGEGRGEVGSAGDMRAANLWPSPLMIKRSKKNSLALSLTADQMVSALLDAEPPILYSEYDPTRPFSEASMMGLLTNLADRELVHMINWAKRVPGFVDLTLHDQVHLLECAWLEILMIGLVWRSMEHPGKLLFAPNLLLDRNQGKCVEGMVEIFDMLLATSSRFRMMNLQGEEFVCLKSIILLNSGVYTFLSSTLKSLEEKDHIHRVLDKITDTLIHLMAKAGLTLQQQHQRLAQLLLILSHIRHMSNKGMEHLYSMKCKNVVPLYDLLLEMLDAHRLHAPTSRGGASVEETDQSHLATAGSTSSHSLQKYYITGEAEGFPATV
# Outline: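 Multiplexed cell-based reporter format in HepG2: chimeric ERa-Gal4 protein drives GAL4-UAS reporter transcription. Fluorescent reporter mRNA quantified by capillary electrophoresis 24 hours after dosing; endpoint fitted as signal gain against DMSO.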
# [6] = biological target: X-box-binding protein 1 (Homo sapiens) (UniProt P17861); assay: ATG_Xbp1_CIS: Attagene CIS-FACTORIAL HepG2 Assay for human X-box Binding Protein 1 (XBP1) (AID 2282972; active means hit-call score of the fitted dose curve at least 0.9, where 1 is the maximum; inactive means score below 0.9); conditions: HepG2 XBP1 cis-element reporter, Attagene multiplex; actives raise or lower the signal
# Sequence of X-box-binding protein 1 (Homo sapiens) (P17861 whole entry, looked up): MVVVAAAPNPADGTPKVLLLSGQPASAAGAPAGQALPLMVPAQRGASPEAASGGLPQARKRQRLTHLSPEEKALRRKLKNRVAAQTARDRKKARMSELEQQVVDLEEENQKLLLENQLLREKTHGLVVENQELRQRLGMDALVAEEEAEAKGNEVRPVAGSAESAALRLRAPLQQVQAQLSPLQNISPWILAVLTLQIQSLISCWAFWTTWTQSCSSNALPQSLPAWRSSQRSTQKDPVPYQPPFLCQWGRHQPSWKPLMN
# Outline: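 HepG2 cells transiently transfected with cis-regulated multiple reporter transcription units; endogenous transcription factor activity measured 24 hours after chemical dosing. Reporter mRNA quantified by RT-PCR, 6-FAM primer extension, HpaI digestion and capillary electrophoresis; bidirectional fitting versus DMSO.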
# [7] = biological target: Estrogen-related receptor gamma (Homo sapiens) (UniProt P62508); assay: ATG_ERRg_TRANS: Attagene TRANS-FACTORIAL HepG2 Assay for human Estrogen-Related Receptor gamma (ERRg) (AID 2282977); conditions: HepG2 Attagene TRANS reporter, ERRg transactivation;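 further: hits increase reporter signal over DMSO so potencies reflect activators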
# Sequence of Estrogen-related receptor gamma (Homo sapiens) (P62508 whole entry, looked up, the tested form may be a part): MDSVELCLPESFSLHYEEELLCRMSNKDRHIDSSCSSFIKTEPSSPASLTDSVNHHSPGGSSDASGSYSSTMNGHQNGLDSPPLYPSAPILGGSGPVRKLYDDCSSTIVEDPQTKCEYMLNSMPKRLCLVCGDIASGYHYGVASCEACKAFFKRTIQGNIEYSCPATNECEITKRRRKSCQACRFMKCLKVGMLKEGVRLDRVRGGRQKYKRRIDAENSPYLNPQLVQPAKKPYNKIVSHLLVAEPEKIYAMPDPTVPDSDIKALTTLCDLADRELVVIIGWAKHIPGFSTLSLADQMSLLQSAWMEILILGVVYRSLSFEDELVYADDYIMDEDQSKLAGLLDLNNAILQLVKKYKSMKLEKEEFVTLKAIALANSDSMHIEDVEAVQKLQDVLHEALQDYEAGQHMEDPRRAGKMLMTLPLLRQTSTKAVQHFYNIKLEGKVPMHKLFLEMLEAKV
# Outline: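 Transfect HepG2 with multiple GAL4-UAS reporter transcription units; dose chemicals 24 h; isolate RNA, reverse-transcribe with oligo(dT), PCR-amplify, label with 6-FAM, digest with HpaI; size fragments by capillary electrophoresis. DMSO serves as negative control.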
# [8] = biological target: Glucocorticoid receptor (Homo sapiens) (UniProt P04150); assay: ATG_GR_TRANS: Attagene TRANS-FACTORIAL HepG2 Assay for human Glucocorticoid Receptor (GR) (AID 2282978); conditions: HepG2 Attagene TRANS GR reporter, mRNA transcription;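 further: activators score as hits since higher reporter transcript over DMSO is fitted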
# Outline: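 Transiently transfected HepG2 cells express chimeric NR-GAL4 proteins acting on GAL4-UAS reporter units. Compounds are applied for 24 h. mRNA induction over DMSO is measured by capillary electrophoresis.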
# [9] = biological target: Oxysterols receptor LXR-alpha (Homo sapiens) (UniProt Q13133); assay: ATG_LXRa_TRANS: Attagene TRANS-FACTORIAL HepG2 Assay for human Liver X Receptor alpha (LXRa) (AID 2282980); conditions: HepG2 Attagene TRANS reporter, LXRa transactivation
# Outline: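 In this multiplexed TRANS system, compounds act on HepG2 cells carrying GAL4-UAS reporter units and a receptor-GAL4 fusion for 24 h. Induced reporter RNA is amplified, fluorescently labelled and sized by capillary electrophoresis, with DMSO as baseline.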
# [10] = biological target: Hepatocyte nuclear factor 4-alpha (Homo sapiens) (UniProt P41235); assay: ATG_HNF4a_TRANS: Attagene TRANS-FACTORIAL HepG2 Assay for human Hepatocyte Nuclear Factor 4 alpha (HNF4a) (AID 2282982); conditions: HepG2 HNF4a transactivation reporter, mRNA readout
# Sequence of Hepatocyte nuclear factor 4-alpha (Homo sapiens) (P41235 whole entry, looked up, the tested form may be a part): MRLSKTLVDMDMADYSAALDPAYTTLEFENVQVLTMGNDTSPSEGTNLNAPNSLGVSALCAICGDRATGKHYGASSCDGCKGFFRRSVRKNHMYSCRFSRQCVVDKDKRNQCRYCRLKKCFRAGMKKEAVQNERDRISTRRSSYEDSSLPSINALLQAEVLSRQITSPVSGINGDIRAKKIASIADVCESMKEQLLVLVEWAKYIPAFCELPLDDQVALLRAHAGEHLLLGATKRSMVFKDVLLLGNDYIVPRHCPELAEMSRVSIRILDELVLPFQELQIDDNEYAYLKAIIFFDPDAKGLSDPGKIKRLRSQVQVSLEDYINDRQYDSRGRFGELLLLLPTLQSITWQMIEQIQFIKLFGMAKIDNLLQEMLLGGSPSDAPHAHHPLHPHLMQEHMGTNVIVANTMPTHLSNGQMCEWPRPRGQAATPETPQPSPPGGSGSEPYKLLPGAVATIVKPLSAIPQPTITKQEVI
# Outline: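 Readout is fluorescent reporter-transcript fragments resolved by capillary electrophoresis after RT-PCR from HepG2 cells dosed for 24 h. Cells carried transfected GAL4-UAS reporter constructs measuring exogenous NR-GAL4 chimera activity; DMSO served as baseline.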
# [11] = ATG_M_06_TRANS: Attagene TRANS-FACTORIAL HepG2 Assay for M06 Transcription Factor (Internal Marker) (AID 2282983); conditions: HepG2 Attagene TRANS M06 internal marker reporter;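 further: reporter transcript level by RT-PCR then capillary electrophoresis fluorescence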
# Outline: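 Internal-marker background readout from a multiplexed TRANS reporter system in HepG2; 24 h dosing; mRNA induction quantified by RT-PCR plus capillary electrophoresis fluorescence; DMSO as negative control and baseline.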
# [12] = biological target: Transcriptional activator Myb (Homo sapiens) (UniProt P10242); assay: ATG_Myb_CIS: Attagene CIS-FACTORIAL HepG2 Assay for human Myeloblastosis (Myb) Proto-Oncogene Transcription Factor (AID 2282986; active means hit-call score of the fitted dose curve at least 0.9, where 1 is the maximum; inactive means score below 0.9); conditions: HepG2 Attagene CIS-FACTORIAL Myb reporter transcription; actives raise or lower the signal
# Sequence of Transcriptional activator Myb (Homo sapiens) (P10242 whole entry, looked up): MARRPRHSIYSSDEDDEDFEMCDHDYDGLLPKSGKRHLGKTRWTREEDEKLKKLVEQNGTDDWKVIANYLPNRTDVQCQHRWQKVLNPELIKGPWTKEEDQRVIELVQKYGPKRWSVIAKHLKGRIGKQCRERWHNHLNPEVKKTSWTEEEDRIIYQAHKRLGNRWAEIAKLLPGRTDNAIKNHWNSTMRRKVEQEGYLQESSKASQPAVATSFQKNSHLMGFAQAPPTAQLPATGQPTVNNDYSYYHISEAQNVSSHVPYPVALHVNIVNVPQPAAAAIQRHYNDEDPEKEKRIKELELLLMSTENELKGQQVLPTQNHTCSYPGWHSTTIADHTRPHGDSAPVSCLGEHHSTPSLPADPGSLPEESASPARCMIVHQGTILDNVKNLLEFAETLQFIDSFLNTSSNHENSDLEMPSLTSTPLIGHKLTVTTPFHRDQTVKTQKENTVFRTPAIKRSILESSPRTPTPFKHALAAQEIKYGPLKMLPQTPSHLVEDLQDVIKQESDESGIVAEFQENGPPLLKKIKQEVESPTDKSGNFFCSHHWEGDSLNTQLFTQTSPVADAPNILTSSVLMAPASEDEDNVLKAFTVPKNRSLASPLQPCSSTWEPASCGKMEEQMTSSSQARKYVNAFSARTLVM
# Outline: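 Using HepG2 liver cells bearing transiently transfected cis-promoter reporter constructs, the assay measures induction or loss of reporter mRNA after 24 hours of dosing. Detection used fluorescently labeled RT-PCR products separated by capillary electrophoresis.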
# [13] = biological target: Nuclear respiratory factor 1 (Homo sapiens) (UniProt Q16656); assay: ATG_NRF1_CIS: Attagene CIS-FACTORIAL HepG2 Assay for human Nuclear Respiratory Factor 1 (NRF1) Orphan Gene (AID 2282987; active means hit-call score of the fitted dose curve at least 0.9, where 1 is the maximum; inactive means score below 0.9); conditions: HepG2 NRF1 cis-element reporter, Attagene multiplex; actives raise or lower the signal
# Sequence of Nuclear respiratory factor 1 (Homo sapiens) (Q16656 whole entry, looked up): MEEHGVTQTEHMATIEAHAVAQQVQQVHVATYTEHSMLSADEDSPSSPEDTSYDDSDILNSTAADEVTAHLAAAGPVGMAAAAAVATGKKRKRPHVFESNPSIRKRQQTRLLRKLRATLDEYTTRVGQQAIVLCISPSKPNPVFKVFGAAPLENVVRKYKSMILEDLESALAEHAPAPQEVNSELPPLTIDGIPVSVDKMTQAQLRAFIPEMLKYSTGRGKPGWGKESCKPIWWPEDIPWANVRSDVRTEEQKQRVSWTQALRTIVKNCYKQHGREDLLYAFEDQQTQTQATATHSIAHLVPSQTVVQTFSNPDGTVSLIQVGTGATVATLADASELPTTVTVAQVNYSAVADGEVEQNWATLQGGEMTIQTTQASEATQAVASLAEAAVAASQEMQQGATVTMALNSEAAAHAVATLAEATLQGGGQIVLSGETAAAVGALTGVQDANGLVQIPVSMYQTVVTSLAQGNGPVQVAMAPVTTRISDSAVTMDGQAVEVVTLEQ
# Outline: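 Reporter mRNA induction or loss in HepG2 cells after 24 h dosing; cis-regulated reporter constructs report endogenous transcription-factor activity. Quantified by RT-PCR/capillary electrophoresis fluorescence, DMSO-referenced.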
# [14] = biological target: Steroid hormone receptor ERR1 (Homo sapiens) (UniProt P11474); assay: ATG_ERRa_TRANS: Attagene TRANS-FACTORIAL HepG2 Assay for human Estrogen-Related Receptor alpha (ERRa) (AID 2282971); conditions: HepG2 Attagene TRANS reporter, ERRa transactivation
# Sequence of Steroid hormone receptor ERR1 (Homo sapiens) (P11474 whole entry, looked up, the tested form may be a part): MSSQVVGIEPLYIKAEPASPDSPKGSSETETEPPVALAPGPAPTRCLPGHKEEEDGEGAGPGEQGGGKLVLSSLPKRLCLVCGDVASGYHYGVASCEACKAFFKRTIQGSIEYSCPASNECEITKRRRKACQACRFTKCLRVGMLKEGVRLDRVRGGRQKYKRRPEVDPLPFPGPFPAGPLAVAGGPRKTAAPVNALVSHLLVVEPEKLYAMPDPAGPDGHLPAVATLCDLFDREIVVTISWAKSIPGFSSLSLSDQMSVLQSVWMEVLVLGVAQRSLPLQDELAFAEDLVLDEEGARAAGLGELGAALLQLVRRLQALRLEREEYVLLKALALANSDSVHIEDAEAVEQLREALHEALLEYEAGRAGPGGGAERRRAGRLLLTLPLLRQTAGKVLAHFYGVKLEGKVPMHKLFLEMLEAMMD
# Outline: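 Signal gain relative to DMSO for an ERRa-Gal4 chimeric receptor, read as reporter mRNA by RT-PCR/capillary electrophoresis. Human HepG2 liver cells, transient multiplex reporter transfection, 24 h chemical exposure.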
# [15] = biological target: Bile acid receptor (Homo sapiens) (UniProt Q96RI1); assay: ATG_FXR_TRANS: Attagene TRANS-FACTORIAL HepG2 Assay for Farnesoid X Receptor (FXR) (AID 2282979); conditions: HepG2 Attagene TRANS FXR-GAL4 reporter transcription;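 further: hits raise reporter mRNA above DMSO so AC50 marks FXR activation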
# Outline: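 After 24 h chemical treatment of transfected HepG2 cells, GAL4-UAS reporter transcripts driven by an exogenous FXR-GAL4 fusion were measured by RT-PCR and capillary electrophoresis. Increases over DMSO were fitted.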
# [16] = biological target: Nuclear receptor subfamily 4 group A member 2 (Homo sapiens) (UniProt P43354); assay: ATG_NURR1_TRANS: Attagene TRANS-FACTORIAL HepG2 Assay for human Nuclear Receptor Related Protein 1 (NURR1) (AID 2282985); conditions: HepG2 Attagene TRANS reporter, mRNA readout
# Sequence of Nuclear receptor subfamily 4 group A member 2 (Homo sapiens) (P43354 whole entry, looked up, the tested form may be a part): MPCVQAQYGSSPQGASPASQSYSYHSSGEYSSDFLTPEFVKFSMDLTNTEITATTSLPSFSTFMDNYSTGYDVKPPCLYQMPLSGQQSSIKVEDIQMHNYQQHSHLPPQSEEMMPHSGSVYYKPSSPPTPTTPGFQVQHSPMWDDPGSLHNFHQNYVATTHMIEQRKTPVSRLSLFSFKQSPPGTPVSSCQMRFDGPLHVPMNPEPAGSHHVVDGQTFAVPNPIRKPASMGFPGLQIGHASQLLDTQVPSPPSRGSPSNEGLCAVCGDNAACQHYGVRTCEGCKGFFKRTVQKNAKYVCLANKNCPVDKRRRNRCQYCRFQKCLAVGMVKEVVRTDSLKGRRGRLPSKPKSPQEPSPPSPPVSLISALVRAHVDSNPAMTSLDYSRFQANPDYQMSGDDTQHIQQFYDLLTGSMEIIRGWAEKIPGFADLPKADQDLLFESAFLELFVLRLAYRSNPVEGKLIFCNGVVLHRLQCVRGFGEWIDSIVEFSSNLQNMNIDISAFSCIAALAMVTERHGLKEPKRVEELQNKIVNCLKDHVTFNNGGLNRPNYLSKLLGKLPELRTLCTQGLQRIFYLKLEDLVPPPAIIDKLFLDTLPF
# Outline: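 Transient transfection of HepG2, human liver cells, with multiple GAL4-UAS reporter transcription units. Cells dosed 24 h, RNA isolated, reverse-transcribed, PCR-amplified, FAM-labelled, HpaI-digested, sized by capillary electrophoresis. DMSO served as negative control.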
# [17] = ATG_M_19_TRANS: Attagene TRANS-FACTORIAL HepG2 Assay for M19 Transcription Factor (Internal Marker) (AID 2282974); conditions: HepG2 Attagene TRANS-FACTORIAL M19 internal marker reporter
# Outline: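 Multiplexed TRANS format: HepG2 liver cells bearing transient GAL4-UAS reporter units, chemical treatment 24 h, reporter transcripts quantified by RT-PCR plus capillary electrophoresis. DMSO defines baseline.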
# [18] = ATG_GAL4_TRANS: Attagene TRANS-FACTORIAL HepG2 Assay for GAL4 (Internal Marker) (AID 2282976); conditions: HepG2 Attagene TRANS GAL4 internal marker reporter
# Outline: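 Liver HepG2 line bearing multiplexed GAL4-UAS reporter constructs; 24 h chemical treatment. Transcripts were quantified as fluorescent fragments on capillary electrophoresis after RT-PCR and HpaI cut, with activity fitted upward from DMSO.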
# [19] = biological target: Oxysterols receptor LXR-beta (Homo sapiens) (UniProt P55055); assay: ATG_LXRb_TRANS: Attagene TRANS-FACTORIAL HepG2 Assay for human Liver X Receptor beta (LXRb) (AID 2282981); conditions: HepG2 Attagene TRANS GAL4-LXRb reporter, mRNA
# Sequence of Oxysterols receptor LXR-beta (Homo sapiens) (P55055 whole entry, looked up, the tested form may be a part): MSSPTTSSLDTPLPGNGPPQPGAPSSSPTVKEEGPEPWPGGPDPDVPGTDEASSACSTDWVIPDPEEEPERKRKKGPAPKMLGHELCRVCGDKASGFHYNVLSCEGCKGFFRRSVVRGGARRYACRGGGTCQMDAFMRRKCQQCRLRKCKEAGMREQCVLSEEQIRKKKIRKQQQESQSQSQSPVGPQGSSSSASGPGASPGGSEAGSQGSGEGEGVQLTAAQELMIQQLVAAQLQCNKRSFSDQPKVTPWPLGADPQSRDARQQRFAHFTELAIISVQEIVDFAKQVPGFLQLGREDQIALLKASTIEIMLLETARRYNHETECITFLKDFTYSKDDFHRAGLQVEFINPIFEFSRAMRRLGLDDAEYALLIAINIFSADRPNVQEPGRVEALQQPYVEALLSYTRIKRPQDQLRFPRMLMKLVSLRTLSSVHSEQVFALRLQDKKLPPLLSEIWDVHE
# Outline: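 Transient transfection HepG2 (multiplexed RTUs, GAL4-UAS); NR-Gal4 chimera; 24 h exposure; RNA → RT-PCR → 6-FAM primer extension → HpaI → CE; increase vs DMSO.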
# [20] = ATG_M_32_TRANS: Attagene TRANS-FACTORIAL HepG2 Assay for M32 Transcription Factor (Internal Marker) (AID 2282984); conditions: HepG2 Attagene TRANS M32 internal marker reporter;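 further: transcript level of a background control reporter unit measured by RT-PCR and capillary electrophoresis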
# Outline: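 Measures reporter mRNA induction in human HepG2 liver cells after 24 h chemical treatment. Transcripts from transiently transfected GAL4-UAS reporter units are amplified, fluorescently labelled and sized by capillary electrophoresis; gain of signal relative to DMSO.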
smiles,measurement,setting,value
CCN(CC)C(=O)c1cc(S(=O)(=O)Cc2ccccc2)c(N2CCC(c3ccccc3)CC2)cc1N(CC)CCN(C)C,outcome,[1],inactive
same,outcome,[2],inactive
same,outcome,[3],inactive
same,outcome,[4],inactive
same,outcome,[5],inactive
same,outcome,[6],inactive
same,outcome,[7],inactive
same,outcome,[8],inactive
same,outcome,[9],inactive
same,outcome,[10],inactive
same,outcome,[11],inactive
same,outcome,[12],inactive
same,outcome,[13],inactive
CCN(Cc1cccc(S(=O)(=O)O)c1)c1ccc(C(=C2C=CC(=[N+](CC)Cc3cccc(S(=O)(=O)O)c3)C=C2)c2ccccc2S(=O)(=O)[O-])cc1,outcome,[1],inactive
same,outcome,[2],inactive
same,outcome,[3],inactive
same,outcome,[4],inactive
same,outcome,[5],inactive
same,outcome,[14],inactive
same,outcome,[6],inactive
same,outcome,[7],inactive
same,outcome,[15],inactive
same,outcome,[10],inactive
same,outcome,[11],inactive
same,outcome,[16],inactive
same,outcome,[12],inactive
same,outcome,[13],inactive
O=C(O)Cc1cc(I)c(Oc2ccc(O)c(I)c2)c(I)c1,outcome,[1],inactive
same,outcome,[2],inactive
same,AC50,[3],33.7 µM (active) [middle of 4 runs]
same,outcome,[4],inactive
same,outcome,[6],inactive
same,outcome,[17],inactive
same,outcome,[18],inactive
same,outcome,[7],inactive
same,outcome,[8],inactive
same,outcome,[15],inactive
same,outcome,[9],inactive
same,outcome,[10],inactive
same,outcome,[11],inactive
same,outcome,[20],inactive
same,AC50,[16],82 µM (active) and 100 µM (active)
same,outcome,[12],inactive
same,AC50,[13],159 µM (active)
same,outcome,[13],inactive
CC[C@H](NC(=O)c1cc(F)ccc1NS(=O)(=O)c1cccc2cccnc12)c1ccccc1,outcome,[1],inactive
same,outcome,[2],inactive
same,AC50,[3],209 nM (active)
same,outcome,[5],inactive
same,outcome,[14],inactive
same,outcome,[6],inactive
same,outcome,[17],inactive
same,outcome,[18],inactive
same,outcome,[7],inactive
same,outcome,[15],inactive
same,outcome,[11],inactive
same,outcome,[20],inactive
same,outcome,[16],inactive
same,outcome,[12],inactive
same,outcome,[13],inactive
CC[C@@H]1C[C@H](N(Cc2cc(C(F)(F)F)cc(C(F)(F)F)c2)C(C)=O)c2cc(C(F)(F)F)ccc2N1C(=O)OC(C)C,outcome,[1],inactive
same,outcome,[2],inactive
same,AC50,[3],119 nM (active)
same,outcome,[4],inactive
same,AC50,[5],100 µM (active)
same,outcome,[6],inactive
same,outcome,[18],inactive
same,AC50,[8],100 µM (active)
same,outcome,[9],inactive
same,outcome,[19],inactive
same,outcome,[10],inactive
same,outcome,[11],inactive
same,outcome,[20],inactive
same,outcome,[12],inactive
same,outcome,[13],inactive
O=c1c(-c2ccc(O)cc2)coc2cc(O)cc(O)c12,AC50,[1],77.3 µM (active) and 100 µM (active) and 27 µM (active)
same,outcome,[1],inactive
same,outcome,[2],inactive
same,AC50,[3],61300 nM (active)
same,outcome,[3],inactive
same,outcome,[4],inactive
same,outcome,[6],inactive
same,outcome,[17],inactive
same,outcome,[18],inactive
same,outcome,[8],inactive
same,outcome,[15],inactive
same,outcome,[9],inactive
same,outcome,[19],inactive
same,outcome,[10],inactive
same,outcome,[11],inactive
same,outcome,[16],inactive
same,outcome,[12],inactive
same,outcome,[13],inactive
O=CCCCC=O,outcome,[1],inactive
same,outcome,[2],inactive
same,outcome,[3],inactive
same,outcome,[5],inactive
same,outcome,[14],inactive
same,outcome,[6],inactive
same,outcome,[17],inactive
same,outcome,[18],inactive
same,outcome,[7],inactive
same,outcome,[8],inactive
same,outcome,[15],inactive
same,outcome,[9],inactive
same,outcome,[19],inactive
same,outcome,[10],inactive
same,outcome,[11],inactive
same,outcome,[20],inactive
same,outcome,[16],inactive
same,outcome,[12],inactive
Clc1cc(Cl)c2c(c1)N=C1CCCCCN1C2,outcome,[1],inactive
same,outcome,[2],inactive
same,outcome,[3],inactive
same,outcome,[4],inactive
same,outcome,[5],inactive
same,outcome,[6],inactive
same,outcome,[7],inactive
same,outcome,[8],inactive
same,outcome,[11],inactive
same,outcome,[12],inactive
